Screening results from PubChem BioAssay.
Most compounds without a hit are left out; they make up all but 1.8% or so of the library.
Fam108B inh – mouse Fam108B serine hydrolase inhibitors, primary screen, counter-screen for RBBP9 inhibitor project, biochemical, fluorescence polarization | recombinant Fam108B, FP-Rh probe fluorescence polarization | inhibition, % at 9.51 µM | hit rate 0.33% among 300,000 | AID 1947, 2009;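 active = inhibition above the screen mean inhibition plus 3 SD, computed separately per campaign, cut at about 18% in these data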;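 note: inhibitors lower polarization as less probe binds the enzyme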
LYPLA2 counter – LYPLA2 inhibitors, primary screen, counter-screen for PME1 inhibitor project, biochemical, fluorescence polarization, FP-Rh probe ABPP; Acyl-protein thioesterase 2 (Homo sapiens), O95372; recombinant LYPLA2; inhibition, % at 5.9 µM; hit rate 0.38% among 320,000;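 active = inhibition above the screen-wide mean plus 3 SD, limit set per campaign, cut at about 26% in these data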
LYPLA1 inh – LYPLA1 inhibitors, primary screen, counter-screen for PME1 inhibitor project, biochemical, fluorescence polarization, FP-Rh probe ABPP | Acyl-protein thioesterase 1 (Homo sapiens), O75608 | recombinant LYPLA1 | inhibition, % at 5.9 µM | hit rate 0.16% among 320,000;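 active = inhibition above the mean of all tested compounds plus 3 SD, set per campaign, cut at about 14% in these data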;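 note: inhibitors block serine hydrolase probe labeling of LYPLA1 so polarization falls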
Target sequence (O75608 whole entry, looked up): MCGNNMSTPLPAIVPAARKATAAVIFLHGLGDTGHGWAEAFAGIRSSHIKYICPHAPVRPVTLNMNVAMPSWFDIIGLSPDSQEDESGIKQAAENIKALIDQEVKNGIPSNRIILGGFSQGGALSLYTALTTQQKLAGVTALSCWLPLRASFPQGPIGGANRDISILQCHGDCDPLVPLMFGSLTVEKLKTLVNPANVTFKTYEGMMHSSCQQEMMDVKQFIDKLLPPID
PAD4 FP inh – human PAD4 inhibitors, primary screen, biochemical, fluorescence polarization, 1536-well format; recombinant PAD4, RCA probe fluorescence polarization; inhibition, % at 6.36 µM; hit rate 0.41% among 330,000; AID 485272, 2010;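 active = percent inhibition above a cutoff equal to the mean of all tested compounds plus 3 SD, cut at about 15% in these data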
GSTO1 inh – inhibitors of recombinant GSTO1, primary screen, counter-screen for RBBP9 inhibitor project, biochemical, fluorescence polarization; Glutathione S-transferase omega-1 (Homo sapiens), P78417; activity-based probe fluorescence polarization; inhibition, % at 5.96 µM; hit rate 1.1% among 300,000;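 active = inhibition above the campaign mean inhibition plus 3 SD, cut at about 35% in these data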
PME-1 primary – PME-1 inhibitors via competitive probe labeling, primary screen, biochemical, fluorescence polarization, FP-Rh probe, HTS. Protein phosphatase methylesterase 1 (Homo sapiens), Q9Y570. recombinant PME-1. inhibition, % at 5.9 µM. hit rate 0.53% among 320,000;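 active = inhibition above the campaign mean of all compounds plus 3 SD, cut at about 26% in these data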;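 note: competitive labeling of PME-1 active site by serine hydrolase directed probe; inhibitors block probe labeling so polarization falls and inhibition rises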
Target sequence (Q9Y570 whole entry, looked up): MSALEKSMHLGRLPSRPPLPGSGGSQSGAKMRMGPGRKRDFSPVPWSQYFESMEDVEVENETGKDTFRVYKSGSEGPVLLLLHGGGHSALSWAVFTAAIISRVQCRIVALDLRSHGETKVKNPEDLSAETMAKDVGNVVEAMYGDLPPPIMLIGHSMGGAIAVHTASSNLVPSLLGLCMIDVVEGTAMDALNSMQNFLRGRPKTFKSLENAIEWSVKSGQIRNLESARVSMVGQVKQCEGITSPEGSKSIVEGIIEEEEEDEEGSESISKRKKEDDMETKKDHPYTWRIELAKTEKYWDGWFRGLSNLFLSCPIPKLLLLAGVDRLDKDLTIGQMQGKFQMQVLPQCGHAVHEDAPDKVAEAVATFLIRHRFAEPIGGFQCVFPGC
Fam108b inh conf – mouse Fam108b serine hydrolase inhibitors, confirmation, counter-screen for RBBP9 inhibitor project, biochemical, fluorescence polarization, triplicate; hit rate 44% among 930; recombinant Fam108b, FP-Rh probe fluorescence polarization; shares compounds with Fam108B inh; inhibition, % at 9.51 µM;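 active = inhibition above a limit from the primary screen, the mean over all compounds plus 3 SD, cut at about 19% in these data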;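 note: inhibitors free the probe so polarization falls as inhibition rises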
Fam108b inh – inhibition of mouse Fam108b by HTS hits, late-stage follow-up, biochemical, gel-based ABPP, soluble recombinant form; shares compounds with Fam108B inh; AID 588649, 2011; hit rate 44% among 260; inhibition, % at 20 µM; fluorophosphonate probe; in the data active = inhibition above about 40%
Hits are given with their value.

How did COc1cccc(C(=O)COc2cccc(NC(=O)c3cccc([N+](=O)[O-])c3)c2)c1 do in these assays?
Fam108B inh: 24; LYPLA2 counter: inactive; LYPLA1 inh: inactive; PAD4 FP inh: inactive; GSTO1 inh: inactive; PME-1 primary: inactive; Fam108b inh conf: 24

How did Cc1ccc(S(=O)(=O)NC(CC(C)C)C(=O)N2CCN(C/C=C/c3ccccc3)CC2)cc1 (stereo not drawn) do in these assays?
LYPLA2 counter: inactive; LYPLA1 inh: inactive; PAD4 FP inh: inactive; PME-1 primary: inactive

How did CCCCCCCCCCCCCCCC[N+](C)(C)CCN(Cc1ccc(OC)cc1)c1ncccn1 do in these assays?
Fam108B inh: 22; LYPLA2 counter: inactive; LYPLA1 inh: inactive; PAD4 FP inh: inactive; GSTO1 inh: inactive; PME-1 primary: inactive; Fam108b inh conf: 22

How did CO/N=C/C(=N\Nc1ccc(C)cc1)C(=O)c1ccc(OC)cc1 do in these assays?
Fam108B inh: inactive; LYPLA2 counter: inactive; LYPLA1 inh: inactive; PAD4 FP inh: inactive; GSTO1 inh: inactive; PME-1 primary: inactive

Results for Cc1ccc(S(=O)(=O)N2CCN(C(=O)C3CSC4(C)CCC(=O)N34)CC2)cc1C (stereo not drawn) ?
Fam108B inh: inactive; LYPLA2 counter: inactive; LYPLA1 inh: inactive; PAD4 FP inh: inactive; GSTO1 inh: inactive; PME-1 primary: inactive

Results for O=C(COC(=O)Cc1ccc(S(=O)(=O)N2CCOCC2)s1)Nc1ccc([N+](=O)[O-])cc1 ?
LYPLA2 counter: inactive; LYPLA1 inh: inactive; PAD4 FP inh: inactive; PME-1 primary: inactive

What do the screens show for `O=C1NC(=S)/C(=C\c2ccc(-c3ccccc3Cl)o2)S1`?
Fam108B inh: 29; LYPLA2 counter: inactive; LYPLA1 inh: inactive; PAD4 FP inh: inactive; GSTO1 inh: 35; PME-1 primary: 37; Fam108b inh conf: 45; Fam108b inh: 65

Results for Cc1ccc(C(=O)NC(=S)Nc2ccc3c(c2)OCCO3)c(C)c1 ?
Fam108B inh: 26; LYPLA2 counter: inactive; LYPLA1 inh: inactive; PAD4 FP inh: inactive; GSTO1 inh: inactive; PME-1 primary: inactive; Fam108b inh conf: inactive

Results for CCN(CC)S(=O)(=O)c1ccc(NC(=O)COC(=O)CNS(=O)(=O)/C=C/c2ccccc2)cc1 ?
Fam108B inh: inactive; LYPLA2 counter: inactive; LYPLA1 inh: inactive; PAD4 FP inh: inactive; GSTO1 inh: inactive; PME-1 primary: inactive

Results for Cc1nn(-c2ccc(Br)cc2)c(=O)c2ccccc12 ?
Fam108B inh: 88; LYPLA2 counter: inactive; LYPLA1 inh: inactive; PAD4 FP inh: inactive; GSTO1 inh: inactive; PME-1 primary: 93; Fam108b inh conf: inactive

What do the screens show for `N#CC1=C(N)SC(N)=C(C#N)C1c1ccoc1`?
Fam108B inh: 26; LYPLA2 counter: inactive; LYPLA1 inh: inactive; PAD4 FP inh: inactive; GSTO1 inh: inactive; PME-1 primary: inactive; Fam108b inh conf: inactive

Results for CC1(OC(=O)C2CCCC2)C(=O)C=C2C=C3CCCN3C=C2C1=O (stereo not drawn) ?
Fam108B inh: inactive; LYPLA2 counter: inactive; LYPLA1 inh: inactive; PAD4 FP inh: inactive; GSTO1 inh: inactive; PME-1 primary: inactive

What do the screens show for `Cc1ccc(/C=N\NC(=O)C2COc3cc4ccccc4cc3O2)o1` (stereo not drawn)?
Fam108B inh: inactive; LYPLA2 counter: inactive; LYPLA1 inh: inactive; PAD4 FP inh: inactive; GSTO1 inh: inactive; PME-1 primary: inactive

How did COc1cc(NC(=O)c2cc3ccccc3cc2O)c(OC)cc1Cl do in these assays?
Fam108B inh: 30; LYPLA2 counter: inactive; LYPLA1 inh: inactive; PAD4 FP inh: inactive; GSTO1 inh: inactive; PME-1 primary: 42; Fam108b inh conf: inactive

What do the screens show for `CC(=O)Nc1ccc(C(=O)OCC(=O)NCc2ccc(Cl)cc2)cc1`?
Fam108B inh: inactive; LYPLA2 counter: inactive; LYPLA1 inh: inactive; PAD4 FP inh: inactive; GSTO1 inh: inactive; PME-1 primary: inactive

What do the screens show for `CCN(CC)S(=O)(=O)c1ccc(Nc2ccc(-c3ccc4c(c3)OCCO4)nn2)cc1`?
Fam108B inh: 20; LYPLA2 counter: inactive; LYPLA1 inh: inactive; PAD4 FP inh: inactive; GSTO1 inh: inactive; PME-1 primary: inactive; Fam108b inh conf: inactive

What do the screens show for `CC(C)C[C@H](NC(=O)OC(C)(C)C)C(=O)N[C@@H](CO)[C@H](O)[C@@H]1C[C@@H]1C(=O)NC1CCCCC1`?
Fam108B inh: inactive; LYPLA2 counter: inactive; LYPLA1 inh: inactive; PAD4 FP inh: inactive; GSTO1 inh: inactive; PME-1 primary: inactive

How did Brc1ccc(-c2nc(-c3ccncc3)no2)cc1 do in these assays?
Fam108B inh: inactive; LYPLA2 counter: inactive; LYPLA1 inh: inactive; PAD4 FP inh: inactive; GSTO1 inh: inactive; PME-1 primary: inactive

How did Cc1cc(NS(=O)(=O)c2ccc(Nc3nc(-c4ccc(O)cc4)cs3)cc2)no1 do in these assays?
Fam108B inh: 26; LYPLA2 counter: inactive; LYPLA1 inh: inactive; PAD4 FP inh: inactive; GSTO1 inh: inactive; PME-1 primary: inactive; Fam108b inh conf: inactive

How did COc1ccc(OCC(=O)Nc2ccc(NC(=O)c3cccs3)c(OC)c2)cc1 do in these assays?
Fam108B inh: inactive; LYPLA2 counter: inactive; LYPLA1 inh: inactive; PAD4 FP inh: inactive; GSTO1 inh: inactive; PME-1 primary: inactive

Results for COc1ccc(-c2[nH]c(-c3cc(OC)c4c(c3)OCO4)nc2-c2ccccc2)cc1 ?
Fam108B inh: 19; LYPLA2 counter: inactive; LYPLA1 inh: inactive; PAD4 FP inh: inactive; GSTO1 inh: inactive; PME-1 primary: inactive; Fam108b inh conf: inactive

How did CC(C)Sc1nnc(NC(=O)c2ccc3c(c2)OCO3)s1 do in these assays?
Fam108B inh: inactive; LYPLA2 counter: inactive; LYPLA1 inh: inactive; PAD4 FP inh: inactive; GSTO1 inh: inactive; PME-1 primary: inactive

How did COCCn1c(SCC(=O)NC2CCCC2)nnc1-c1ccco1 do in these assays?
Fam108B inh: inactive; LYPLA2 counter: inactive; LYPLA1 inh: inactive; PAD4 FP inh: inactive; GSTO1 inh: inactive; PME-1 primary: inactive

What do the screens show for `CCOC(=O)C1CCCN(C(=O)c2ccc(C(=O)c3ccccc3)cc2)C1` (stereo not drawn)?
LYPLA2 counter: inactive; LYPLA1 inh: inactive; PAD4 FP inh: inactive; PME-1 primary: inactive

How did CCOc1ccc2[nH]c(C(=O)N/N=C/c3ccccc3OC)cc2c1 do in these assays?
Fam108B inh: 21; LYPLA2 counter: inactive; LYPLA1 inh: inactive; PAD4 FP inh: inactive; GSTO1 inh: inactive; PME-1 primary: inactive; Fam108b inh conf: inactive

Results for COc1ccc(Nc2nnc(SC(C(=O)Nc3ccc(OC)c(Cl)c3)c3ccccc3)s2)cc1 (stereo not drawn) ?
Fam108B inh: 38; LYPLA2 counter: inactive; LYPLA1 inh: inactive; PAD4 FP inh: inactive; GSTO1 inh: inactive; PME-1 primary: 52; Fam108b inh conf: 25

How did CCOc1ccccc1Nc1nc(-c2sc(NC(=O)c3ccc([N+](=O)[O-])cc3)nc2C)cs1 do in these assays?
Fam108B inh: 22; LYPLA2 counter: inactive; LYPLA1 inh: inactive; PAD4 FP inh: inactive; GSTO1 inh: inactive; PME-1 primary: inactive; Fam108b inh conf: 24
